Results as given in PubChem BioAssay (NCATS).
Results filed as inconclusive are left out. Active and inactive are the calls of the source. Unless noted, calls come from the whole dose curve; as a rule, active = well fitted curve in the direction sought with a large enough effect; inconclusive = small, poorly fitted or top-dose-only effect, or another doubt; inactive = no such curve, though single readings can be large; an effect the other way counts as inactive or inconclusive.

Key:
[1] = AP1 Signaling Pathway (AID 357; active = well fitted curve in either direction with a large enough effect, not every such curve was filed as active;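 note: ME-180 reporter cells stimulated with EGF at its EC50 level; % is set by controls: 0 for no effect and ±100 for the full control effect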); conditions: ME-180 AP-1-bla reporter, EGF-induced, beta-lactamase ratio, 5 h; at 7.69 µM (top of the series) unless noted
Outline: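 A ratiometric CCF4 readout (405 nm excitation; 460 and 530 nm emission) quantified AP-1-driven beta-lactamase in ME-180 cells after 5 h with compound and EC50 EGF; AC50 values were derived for activators and inhibitors.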

[2] = target: Cytochrome P450 1A2 (Homo sapiens) (UniProt P05177); assay: p450-cyp1a2 (AID 410; calls by dose curve;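 note: -100% = full effect of reference inhibitor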)
Sequence of Cytochrome P450 1A2 (Homo sapiens) (P05177 whole entry, looked up): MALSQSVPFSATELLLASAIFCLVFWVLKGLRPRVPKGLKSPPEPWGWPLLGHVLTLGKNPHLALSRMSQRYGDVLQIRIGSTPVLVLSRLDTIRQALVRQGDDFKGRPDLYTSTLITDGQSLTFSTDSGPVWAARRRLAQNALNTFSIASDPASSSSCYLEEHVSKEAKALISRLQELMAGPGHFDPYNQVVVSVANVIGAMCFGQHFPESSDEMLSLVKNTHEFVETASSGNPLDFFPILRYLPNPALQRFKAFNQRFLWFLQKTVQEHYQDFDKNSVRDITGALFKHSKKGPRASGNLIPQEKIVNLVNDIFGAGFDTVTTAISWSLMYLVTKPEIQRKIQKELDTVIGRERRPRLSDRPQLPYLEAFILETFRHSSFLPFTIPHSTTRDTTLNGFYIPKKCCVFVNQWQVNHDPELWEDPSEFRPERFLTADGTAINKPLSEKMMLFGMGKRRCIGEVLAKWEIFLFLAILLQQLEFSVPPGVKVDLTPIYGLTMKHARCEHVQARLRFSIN
Outline: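 Luminescent demethylation readout: Luciferin-ME (100uM, equal to Km) turned over by 20nM CYP1A2 for 60 min at room temperature after NADPH regeneration addition, following 10 min compound preincubation. Normalization used 57 uM furafylline as full inhibition.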

[3] = NFAT Signaling Pathway (AID 444; active = well fitted curve in either direction with a large enough effect, not every such curve was filed as active;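 note: carbachol stimulus at about its EC50 of 1 µM final; % is set by controls: 0 for no effect and ±100 for the full control effect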); conditions: Jurkat NFAT-bla M1, carbachol, beta-lactamase ratio, 5 h; at 7.69 µM (top of the series) unless noted
Outline: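 Jurkat cells with NFAT-driven β-lactamase reporter and co-expressed M1 receptor, stimulated with carbachol (final 1 uM, ~EC50), compound titration, 5 h at 37 °C. CCF4 loaded 1 h at RT; 460/530 nm ratio gave %activity and AC50.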

[4] = Stat Signaling Pathway (AID 446; active = well fitted curve in either direction with a large enough effect, not every such curve was filed as active;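 note: ME-180 cervical cancer cells given 40 pM IL-6 alongside compound; SIE-controlled beta-lactamase reporter measured as 460/530 nm FRET emission ratio; % is set by controls: 0 for no effect and ±100 for the full control effect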); conditions: ME-180 (cervical carcinoma) SIE beta-lactamase reporter, IL-6 stimulated, 5 h; at 7.69 µM (top of the series) unless noted
Outline: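 Overnight-plated ME-180 cells bearing a STAT Inducible Element beta-lactamase reporter; 5 h co-exposure to compound and 40 pM IL-6; values normalized to 300 pM IL-6 and 125 nM JAK inhibitor controls.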

[5] = target: Glucocorticoid receptor (Homo sapiens) (UniProt P04150); assay: GR-GFP Redistribution (AID 450;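 active = compounds whose dose series gives a full or clear partial fitted curve of increased nuclear translocation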; note: potency is the fitted concentration of half-maximal effect); conditions: U2OS GR-GFP nuclear translocation, laser cytometry, 2 h
Sequence of Glucocorticoid receptor (Homo sapiens) (P04150 whole entry, looked up, the tested form may be a part): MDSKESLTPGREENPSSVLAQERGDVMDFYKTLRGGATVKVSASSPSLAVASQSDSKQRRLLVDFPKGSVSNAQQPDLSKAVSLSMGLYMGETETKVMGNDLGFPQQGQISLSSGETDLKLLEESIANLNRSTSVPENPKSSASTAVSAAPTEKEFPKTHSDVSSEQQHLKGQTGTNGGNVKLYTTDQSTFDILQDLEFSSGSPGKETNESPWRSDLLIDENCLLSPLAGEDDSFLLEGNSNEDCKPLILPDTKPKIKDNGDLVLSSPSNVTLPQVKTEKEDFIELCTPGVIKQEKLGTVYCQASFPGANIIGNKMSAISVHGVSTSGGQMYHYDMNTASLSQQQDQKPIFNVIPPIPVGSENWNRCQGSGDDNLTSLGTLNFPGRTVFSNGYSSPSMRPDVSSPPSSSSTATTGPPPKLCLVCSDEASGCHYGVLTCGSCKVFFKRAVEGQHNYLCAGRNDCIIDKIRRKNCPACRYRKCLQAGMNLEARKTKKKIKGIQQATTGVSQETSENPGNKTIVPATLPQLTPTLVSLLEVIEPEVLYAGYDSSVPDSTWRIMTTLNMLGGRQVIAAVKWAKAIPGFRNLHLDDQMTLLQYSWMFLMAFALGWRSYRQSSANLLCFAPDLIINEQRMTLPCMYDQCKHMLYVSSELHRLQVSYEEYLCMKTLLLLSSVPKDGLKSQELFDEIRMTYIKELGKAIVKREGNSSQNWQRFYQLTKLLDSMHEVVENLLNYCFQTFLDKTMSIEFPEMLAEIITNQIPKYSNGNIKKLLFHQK

[6] = target: Glucocorticoid receptor (Homo sapiens) (UniProt P04150); assay: GR-EFC Redistribution (AID 451; calls by dose curve; note: potency is the fitted concentration of half-maximal effect); conditions: CHO-K1 GR-EFC translocation, beta-gal luminescence, 2 h
Outline: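 CHO-K1 cells expressing nuclear EA and GR-ED fragments of b-gal; compounds titrated up to 46 uM final, 2 h at 37 C. GR nuclear translocation read as complemented b-gal luminescence after 1 h RT detection.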

[7] = target: Mitogen-activated protein kinase 10 (Mus musculus) (UniProt Q61831); assay: JNK3 AlphaScreen Assay (AID 530; active = well fitted curve in either direction with a large enough effect, not every such curve was filed as active;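 note: kinase came from lysate of stimulated human HepG2 cells; signal reports phosphorylation of biotinylated GST-cJun 1-79 at Ser73 with 10 µM ATP; % is set by controls: 0 for no effect and ±100 for the full control effect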)
Outline: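 Activity was read by AlphaScreen after JNK3-containing HepG2 lysate (cytokine pre-activated) phosphorylated biotinylated GST-cJun with 10 uM ATP at room temperature. Phospho-Ser73 cJun antibody with Protein-A acceptor beads provided detection.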

[8] = target: Guanine nucleotide-binding protein G(i) subunit alpha-1 (Homo sapiens) (UniProt P63096); assay: qHTS Assay for Inhibitors of RGS12 GoLoco Motif Activity (Green Fluorophore) (AID 879);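 note: 0% = labeled peptide with Gαi1 and full inhibition = labeled peptide alone without protein; negative values mean loss of peptide binding seen as reduced polarization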
Sequence of Guanine nucleotide-binding protein G(i) subunit alpha-1 (Homo sapiens) (P63096 whole entry, looked up): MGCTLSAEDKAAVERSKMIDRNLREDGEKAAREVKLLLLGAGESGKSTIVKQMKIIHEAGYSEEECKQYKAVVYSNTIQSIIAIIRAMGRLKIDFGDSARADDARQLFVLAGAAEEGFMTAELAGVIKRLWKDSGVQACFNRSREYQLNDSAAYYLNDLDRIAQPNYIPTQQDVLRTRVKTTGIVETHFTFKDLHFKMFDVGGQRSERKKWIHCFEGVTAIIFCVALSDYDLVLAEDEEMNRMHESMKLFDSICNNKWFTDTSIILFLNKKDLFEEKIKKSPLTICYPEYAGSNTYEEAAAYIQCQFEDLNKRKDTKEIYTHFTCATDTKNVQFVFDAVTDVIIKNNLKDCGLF
Outline: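 A drop in FITC polarization marked displacement of the FITC-tagged RGS12 GoLoco peptide (10 nM) from Gαi1 (50 nM). Compounds were incubated 10 min at room temperature in Tris pH 7.5 buffer containing 150 mM NaCl, 0.1 mM GDP and 0.05% NP40; unlabeled peptide titration served as control.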

[9] = target: Muscarinic acetylcholine receptor M1 (Rattus norvegicus) (UniProt P08482); assay: qHTS Assay for Antagonists of Acetylcholine Muscarinic M1 Receptor: Measurement of IP-One Response (AID 944); note: nearly all actives have a fitted effect of over 75% in size
Sequence of Muscarinic acetylcholine receptor M1 (Rattus norvegicus) (P08482 whole entry, looked up): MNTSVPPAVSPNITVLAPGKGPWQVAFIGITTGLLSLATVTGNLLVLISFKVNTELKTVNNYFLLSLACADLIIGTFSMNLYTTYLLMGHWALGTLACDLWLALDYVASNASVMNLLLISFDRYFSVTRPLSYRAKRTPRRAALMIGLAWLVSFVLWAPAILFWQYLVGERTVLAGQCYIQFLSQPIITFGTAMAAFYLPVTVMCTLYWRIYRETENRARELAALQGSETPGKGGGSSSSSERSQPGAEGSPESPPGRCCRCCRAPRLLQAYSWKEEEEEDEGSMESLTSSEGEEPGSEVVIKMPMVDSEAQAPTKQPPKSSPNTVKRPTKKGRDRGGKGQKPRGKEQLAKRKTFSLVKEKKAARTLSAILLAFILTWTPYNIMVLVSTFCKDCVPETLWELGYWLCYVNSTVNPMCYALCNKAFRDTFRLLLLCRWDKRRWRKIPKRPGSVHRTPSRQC
Outline: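 IP1 accumulation measured via TR-FRET between d2-IP1 and Eu-cryptate anti-IP1 antibody after carbachol (200 nM, EC80) stimulation for 30 min; rat M1-transfected CHO cells received compound 10 min before agonist.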

[10] = target: Pyruvate kinase (Leishmania mexicana) (UniProt Q27686); assay: qHTS Validation Assay for Inhibitors of Leishmania Mexicana Pyruvate Kinase (AID 945);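 note: 0% = DMSO only neutral control wells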
Sequence of Pyruvate kinase (Leishmania mexicana) (Q27686 2-499 E452W): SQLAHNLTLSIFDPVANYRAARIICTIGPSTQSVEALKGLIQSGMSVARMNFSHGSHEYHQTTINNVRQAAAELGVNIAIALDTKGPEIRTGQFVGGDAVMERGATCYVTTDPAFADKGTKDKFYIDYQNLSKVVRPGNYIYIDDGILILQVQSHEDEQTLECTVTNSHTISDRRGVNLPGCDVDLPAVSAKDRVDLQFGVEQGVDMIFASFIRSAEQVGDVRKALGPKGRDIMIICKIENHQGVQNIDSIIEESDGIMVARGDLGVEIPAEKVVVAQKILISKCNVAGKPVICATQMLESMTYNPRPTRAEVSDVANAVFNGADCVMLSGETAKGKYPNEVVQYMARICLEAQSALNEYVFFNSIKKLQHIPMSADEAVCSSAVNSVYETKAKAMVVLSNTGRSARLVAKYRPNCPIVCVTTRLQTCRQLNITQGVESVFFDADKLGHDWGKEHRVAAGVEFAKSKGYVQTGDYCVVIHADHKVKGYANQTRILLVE
Outline: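 qHTS eight-point titrations against 0.2 nM LmPYK (E451W) in imidazole buffer pH 7.2 with 0.5 mM PEP, 0.1 mM ADP; 1 h, room temperature. Readout: PKLight luminescence, normalized to neutral DMSO wells.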

[11] = target: Pyruvate kinase PKM (Homo sapiens) (UniProt P14618); assay: qHTS Assay for Activators of Human Muscle Pyruvate Kinase (AID 954; active = well fitted curve in the direction sought with a large enough effect, not every such curve was filed as active;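 note: 0% = uninhibited enzyme and -100% = no enzyme or full thiadiazolimine inhibition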)
Sequence of Pyruvate kinase PKM (Homo sapiens) (P14618 whole entry, looked up): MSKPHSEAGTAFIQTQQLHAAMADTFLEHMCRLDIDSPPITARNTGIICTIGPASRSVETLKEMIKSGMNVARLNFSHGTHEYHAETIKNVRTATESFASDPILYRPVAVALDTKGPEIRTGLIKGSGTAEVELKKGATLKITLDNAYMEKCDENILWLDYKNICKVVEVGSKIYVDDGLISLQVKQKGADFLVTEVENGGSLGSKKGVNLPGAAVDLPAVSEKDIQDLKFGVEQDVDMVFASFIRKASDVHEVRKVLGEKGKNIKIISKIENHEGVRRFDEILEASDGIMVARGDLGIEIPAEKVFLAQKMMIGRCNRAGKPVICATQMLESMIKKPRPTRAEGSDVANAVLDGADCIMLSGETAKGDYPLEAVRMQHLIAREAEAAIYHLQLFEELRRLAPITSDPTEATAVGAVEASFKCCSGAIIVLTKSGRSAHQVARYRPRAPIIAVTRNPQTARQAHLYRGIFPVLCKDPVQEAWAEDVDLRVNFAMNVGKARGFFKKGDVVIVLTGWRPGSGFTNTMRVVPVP
Outline: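 Screening used highly purified human pyruvate kinase M2 under submaximal activity, with PEP at its Km and ADP below Km. After an hour at room temperature, ATP was read by luciferase luminescence.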

[12] = target: Alpha-galactosidase A (Homo sapiens) (UniProt P06280); assay: Counterscreen for Glucocerebrosidase Inhibitors: qHTS Assay for Human alpha-Galactosidase at pH 4.5 (AID 992); note: 0% is about no effect
Sequence of Alpha-galactosidase A (Homo sapiens) (P06280 whole entry, looked up): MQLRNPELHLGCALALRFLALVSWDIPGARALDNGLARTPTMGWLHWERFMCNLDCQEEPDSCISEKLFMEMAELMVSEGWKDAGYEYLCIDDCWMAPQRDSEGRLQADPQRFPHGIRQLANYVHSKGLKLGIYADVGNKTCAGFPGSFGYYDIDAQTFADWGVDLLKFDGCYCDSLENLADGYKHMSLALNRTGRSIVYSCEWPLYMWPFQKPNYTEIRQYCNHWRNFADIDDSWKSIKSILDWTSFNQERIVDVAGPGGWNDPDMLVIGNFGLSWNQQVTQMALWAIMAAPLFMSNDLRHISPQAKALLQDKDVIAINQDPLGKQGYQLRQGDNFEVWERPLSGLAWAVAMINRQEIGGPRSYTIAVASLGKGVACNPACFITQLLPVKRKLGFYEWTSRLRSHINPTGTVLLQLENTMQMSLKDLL
Outline: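 Each compound is preincubated briefly with 2 nM enzyme before substrate addition (80 uM); plates then sit 20 min at ambient temperature, are quenched with 1M NaOH/1M glycine, and read fluorometrically.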

[13] = target: alpha-glucosidase (Oryza sativa, rice) (UniProt Q653V4); assay: Counterscreen for Glucocerebrosidase Inhibitors: qHTS Assay for Rice alpha-Glucosidase at pH 5.0 (AID 997);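 note: 0% = full activity with enzyme and -100% = basal without enzyme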
Outline: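 Endpoint fluorogenic assay at pH 5.0: compounds (0.7 nM to 77 uM) titrated against 4 nM rice enzyme and 400 uM 4-MU-alpha-glucoside for 20 min at room temperature; NaOH/glycine stop, read ex 365/em 440 nm, Hill-fitted AC50.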

[14] = target: 3',5'-cyclic-AMP phosphodiesterase 4B (Homo sapiens) (UniProt Q07343); assay: qHTS Assay for Inhibitors of PDE-IV (AID 607; active = well fitted activation curve with a large enough effect in the main read-out, with a control signal flat, not every such curve was filed as active; note: % of control where 0% means no effect)
Sequence of 3',5'-cyclic-AMP phosphodiesterase 4B (Homo sapiens) (Q07343 whole entry, looked up): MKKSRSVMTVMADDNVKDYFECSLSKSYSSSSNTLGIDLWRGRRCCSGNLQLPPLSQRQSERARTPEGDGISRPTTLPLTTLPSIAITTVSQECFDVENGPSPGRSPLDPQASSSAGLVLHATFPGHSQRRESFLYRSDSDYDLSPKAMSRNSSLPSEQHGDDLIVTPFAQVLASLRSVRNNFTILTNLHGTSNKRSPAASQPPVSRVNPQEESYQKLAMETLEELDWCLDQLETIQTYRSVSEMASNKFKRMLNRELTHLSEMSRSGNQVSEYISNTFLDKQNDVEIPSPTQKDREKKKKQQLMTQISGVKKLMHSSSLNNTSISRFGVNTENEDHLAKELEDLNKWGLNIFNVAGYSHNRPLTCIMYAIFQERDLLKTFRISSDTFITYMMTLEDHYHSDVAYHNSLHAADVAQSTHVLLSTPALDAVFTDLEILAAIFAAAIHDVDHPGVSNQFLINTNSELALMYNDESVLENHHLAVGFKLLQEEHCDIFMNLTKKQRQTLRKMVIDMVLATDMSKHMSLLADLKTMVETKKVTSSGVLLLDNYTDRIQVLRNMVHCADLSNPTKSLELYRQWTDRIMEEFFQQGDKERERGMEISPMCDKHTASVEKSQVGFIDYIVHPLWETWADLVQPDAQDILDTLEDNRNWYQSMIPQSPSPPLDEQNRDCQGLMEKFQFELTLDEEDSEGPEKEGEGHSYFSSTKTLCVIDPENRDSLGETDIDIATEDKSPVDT
Outline: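 Live HEK293 cells with a modified cyclic nucleotide-gated (CNG) channel report intracellular cAMP via membrane-potential dye fluorescence (ex 535/em 590 nm). Endogenous PDE-IV was targeted. Compounds were tested at up to 22.9 uM final; RO 20-1724 100 uM served as control.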

[15] = target: Cytochrome P450 3A4 (Homo sapiens) (UniProt P08684); assay: qHTS Assay for Activators of Cytochrome P450 3A4 (AID 885); note: nearly all actives have a fitted effect of over 65% in size
Outline: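 Using 20nM recombinant human CYP3A4 in potassium phosphate (200mM), substrate Luciferin-PPXE at 25uM, luminescent luciferin detection followed a 60-min RT NADPH reaction; data scaled to 57 uM ketoconazole.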

[16] = qHTS Assay for Identification of Small Molecule Agonists for Thrombopoietin (TPO) Signaling Pathway (AID 917); note: % is set by controls: 0 for no effect and ±100 for the full control effect
Outline: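 Quantitative HTS for pathway activators: compounds were pin-transferred onto IL-3-starved Ba/F3 cells expressing human TPO receptor, TPO was added at its EC50 (26 pM final), and after 24 hrs at 37 C reporter luciferase was measured.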

[17] = target: Muscarinic acetylcholine receptor M1 (Rattus norvegicus) (UniProt P08482); assay: qHTS Assay for Antagonists of Acetylcholine Muscarinic M1 Receptor: Kinetic Measurement of Intracellular Calcium Response (AID 943);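 note: Fluo-4 calcium signal as peak divided by basal fluorescence over 4 min; nearly all actives have a fitted effect of over 75% in size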
Outline: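 Antagonism measured as reduction of carbachol-evoked (EC80, 100 nM final) calcium flux in rat M1-CHO cells after 10 min compound exposure. Fluo-4 signal read kinetically; ratio of maximal to basal fluorescence.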

[18] = target: Cytochrome P450 2C9 (Homo sapiens) (UniProt P11712); assay: qHTS Assay for Inhibitors and Substrates of Cytochrome P450 2C9 (AID 883); note: nearly all actives have a fitted effect of over 60% in size; note: potency is the fitted concentration of half-maximal effect
Sequence of Cytochrome P450 2C9 (Homo sapiens) (P11712 whole entry, looked up): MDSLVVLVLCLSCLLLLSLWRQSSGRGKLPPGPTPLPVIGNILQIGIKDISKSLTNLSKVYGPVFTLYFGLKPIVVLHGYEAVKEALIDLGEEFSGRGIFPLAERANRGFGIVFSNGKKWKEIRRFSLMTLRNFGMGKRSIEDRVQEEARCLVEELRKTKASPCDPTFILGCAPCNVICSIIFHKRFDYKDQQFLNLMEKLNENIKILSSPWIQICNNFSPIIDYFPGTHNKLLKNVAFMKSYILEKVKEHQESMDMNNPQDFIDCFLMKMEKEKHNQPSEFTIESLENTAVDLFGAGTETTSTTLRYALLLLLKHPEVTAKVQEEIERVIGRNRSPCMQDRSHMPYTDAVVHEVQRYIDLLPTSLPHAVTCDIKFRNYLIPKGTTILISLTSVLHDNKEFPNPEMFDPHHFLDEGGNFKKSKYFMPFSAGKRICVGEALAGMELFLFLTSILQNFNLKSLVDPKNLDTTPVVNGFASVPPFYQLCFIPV
Outline: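 10nM CYP2C9 + 100uM Luciferin-H (=KM), 25mM KPO4; cpd 10 min 37C; NADPH regen, 60 min 37C; stop/detect with P450 Glo-Buffer 20 min; luminescence. Norm. to 57uM sulphaphenazole as full inhibition.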

[19] = target: Cytochrome P450 2D6 (Homo sapiens) (UniProt P10635); assay: qHTS Assay for Inhibitors and Substrates of Cytochrome P450 2D6 (AID 891);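 note: luciferin methyl ether substrate demethylated by CYP2D6 with NADPH regeneration; % is set by controls: 0 for no effect and ±100 for the full control effect; nearly all actives have a fitted effect of over 60% in size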
Outline: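 Luminescent read-out of luciferin formed by 5 nM human CYP2D6 demethylating 30 uM Luciferin-ME EGE (Km level) over 60 min at room temperature after NADPH regeneration addition. Data normalized to full inhibition by 1.43 uM quinidine.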

Nc1nc(Cl)nc2c1ncn2[C@@H]1O[C@@H](CO)[C@@H](O)[C@H]1O
inactive: activity change, negative = inhibition [1] -7.62% [at 38 µM] | Potency [2] | activity change, negative = inhibition [3] 2.55% [at 38 µM] | activity, negative = inhibition [4] 7.39% [at 38 µM] | Potency [5] > 46 µM | Potency [6] > 46 µM | Potency [7] | outcome [8] | Potency [9] | outcome [10] | outcome [11] | outcome [12] | Potency [13]

O=c1ccn([C@@H]2O[C@@H](COP(=O)(O)OP(=O)(O)O)[C@H](O)[C@@H]2O)c(=O)[nH]1
inactive: activity change, negative = inhibition [1] 4.38% [at 38 µM] | Potency [2] | activity change, negative = inhibition [3] -1.51% [at 38 µM] | activity, negative = inhibition [4] 11.6% [at 38 µM] | Potency [5] > 46 µM | Potency [6] > 46 µM | Potency [14] | outcome [8] | Potency [15] | outcome [16] | Potency [17] | Potency [9] | outcome [10] | outcome [11] | outcome [12] | Potency [13]

O=C(O)/C=C\[C@H](O)c1ccc(Cl)cc1
inactive: activity change, negative = inhibition [1] 1.29% [at 38 µM] | Potency [2] | activity change, negative = inhibition [3] 8.91% [at 38 µM] | activity, negative = inhibition [4] -1.2% [at 38 µM] | Potency [5] > 46 µM | Potency [6] > 46 µM | Potency [7] | outcome [8] | outcome [16] | Potency [17] | outcome [10] | outcome [11] | outcome [12] | Potency [13]

CCCC[C@]1(C2CCCC2)Cc2cc(OCC(=O)O)c(Cl)c(Cl)c2C1=O
inactive: activity change, negative = inhibition [1] -1.05% [at 38 µM] | Potency [2] | activity change, negative = inhibition [3] -21.4% [at 38 µM] | activity, negative = inhibition [4] -1.69% [at 38 µM] | Potency [5] > 46 µM | Potency [6] > 46 µM | Potency [7] | outcome [8] | Potency [15] | Potency [17] | Potency [9] | outcome [10] | outcome [11] | outcome [12] | Potency [13]
active: Potency [18] 2.51 µM

C[C@@]12CCC(=O)C=C1CC[C@H]1[C@H]3CC[C@](O)(C(=O)CO)[C@]3(C)CC[C@@H]12
active: Potency [5] 0.114 µM
inactive: activity change, negative = inhibition [1] 16% [at 38 µM] | Potency [2] | activity change, negative = inhibition [3] -2.8% [at 38 µM] | activity, negative = inhibition [4] -40.3% [at 38 µM] | Potency [7] | Potency [14] | Potency [18] | Potency [19]

Nc1ncnc2c1nc(Br)n2[C@@H]1O[C@H]2COP(=O)(O)O[C@@H]2[C@H]1O
inactive: activity change, negative = inhibition [1] -7.65% [at 38 µM] | Potency [2] | activity change, negative = inhibition [3] 6.13% [at 38 µM] | activity, negative = inhibition [4] 4.8% [at 38 µM] | Potency [7] | Potency [14] | outcome [8] | outcome [16] | Potency [17] | Potency [9] | outcome [10] | outcome [11] | outcome [12] | Potency [13]
active: Potency [5] 2.43 µM
